An excerpt weighted towards active compounds, which were near 1.1% of everything screened.
SRC3 inh = inhibitors of human steroid receptor coactivator 3 (SRC3); inhibition, % at 3.6 µM; Q9Y6Q9; AID 588352; HEK293 GAL4-SRC3 luciferase reporter, luminescence; actives 0.17% (n = 360,000);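 active = inhibition above a per-campaign cutoff, the mean of all compounds plus 3 SD, cut at about 60% in these data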;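 also: higher means less SRC3-driven luciferase light from the GAL4 reporter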
SRC1 inh = human NCOA1 inhibition | Q15788 | HEK293 GAL4-SRC1 luciferase reporter, luminescence | inhibition, % at 3.6 µM | actives 0.12% (n = 360,000) | AID 588354;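 active = inhibition above the campaign mean plus 3 SD, with each screening campaign given its own cutoff, cut at about 60% in these data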
NCOA2 inhibitor = human SRC2 (NCOA2) inhibition; inhibition, % at 9 µM; actives 0.17% (n = 370,000); HEK293 GAL4-SRC2 luciferase reporter, luminescence;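 active = inhibition above the mean inhibition of all tested compounds plus 3 SD, set per campaign, cut at about 52% in these data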
COUP-TFII inh = inhibitors of human COUP-TFII (NR2F2) | P24468 | HEK293T NGFI-A luciferase reporter, luminescence | inhibition, % at 8.6 µM | actives 0.7% (n = 370,000);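 active = inhibition above a per-plate cutoff, mean inhibition of test wells between control levels plus 3 SD, cut at about 38% in these data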;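 also: cells cotransfected with COUP-TFII expression vector driving the NGFI-A reporter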
GalR3 antag = blocks the human galanin receptor 3; inhibition, % at 3 µM; HEK293 GalR3-CNG cAMP membrane potential fluorescence; galR3 body fused to GalR1 C-terminus; actives 0.44% (n = 360,000);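 active = inhibition above the screen-wide average plus 3 SD, cut at about 13% in these data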;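 also: forskolin and galanin both at EC90 stimulate the cells; cAMP rise reported by CNG channel membrane potential dye signal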
Target sequence (O60755 1-299 limits assumed): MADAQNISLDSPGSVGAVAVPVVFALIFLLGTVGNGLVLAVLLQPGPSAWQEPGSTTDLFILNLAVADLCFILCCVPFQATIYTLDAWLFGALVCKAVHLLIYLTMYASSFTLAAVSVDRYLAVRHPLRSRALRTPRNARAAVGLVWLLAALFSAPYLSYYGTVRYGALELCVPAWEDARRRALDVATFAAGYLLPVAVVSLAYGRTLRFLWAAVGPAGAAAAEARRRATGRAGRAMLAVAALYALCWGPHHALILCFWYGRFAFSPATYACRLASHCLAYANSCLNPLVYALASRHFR
NR5A2 inv ag = suppresses constitutive activity of human LRH-1; actives 0.13% (n = 360,000); HEK293T StAR-luciferase reporter, LRH-1 transfected, 24 h; O00482; inhibition, % at 3.6 µM;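 active = inhibition above the mean inhibition of all tested compounds plus 3 SD, cut at about 73% in these data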
VP16 Luc counter = counter-screen for COUP-TFII antagonists: inhibitors of VP16; shares compounds with COUP-TFII inh; HEK293 Gal4-VP16 luciferase reporter, luminescence; inhibition, % at 8.5 µM; actives 25% (n = 2,500); in the data active = inhibition above about 13%
COUP-TFII conf = confirmation of human COUP-TFII (NR2F2) inhibitors; shares compounds with COUP-TFII inh; HEK293 NGFI-A luciferase reporter, luminescence; inhibition, % at 8.5 µM; actives 45% (n = 2,500); AID 687008;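 active = mean inhibition over three repeats above a set limit taken from the earlier primary screen, cut at about 38% in these data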
A number is an active result; - = inactive; . = no result given; ! = a repeat was not active.

SMILES	SRC3 inh	SRC1 inh	NCOA2 inhibitor	COUP-TFII inh	GalR3 antag	NR5A2 inv ag	VP16 Luc counter	COUP-TFII conf
COc1cc(C2NC(=O)NC(C)=C2C(=O)OCc2ccccc2)ccc1O (stereo not drawn)	-	-	-	-	-	-	.	.
Cc1ccc(-c2csc3ncnc(NCCN4CCOCC4)c23)cc1	-	-	-	38	-	-	-	-
COC(=O)[C@]12C[C@H](CC(=O)N3CCCC3)C(=O)N(Cc3ccc(Cl)cc3Cl)C1=C[C@H](COCc1ccccc1)O[C@@H]2C	.	.	-	-	.	.	.	.
CC(CNC(=O)c1cc(COc2ccc3ncccc3c2)on1)c1ccccc1 (stereo not drawn)	-	-	-	46	-	-	-	-
COc1ccc(C2NN=C(c3c[nH]c4ccccc34)C2O)cc1 (stereo not drawn)	-	-	-	-	-	-	.	.
Cc1nn(-c2ccccc2)c2sc(C(=O)NC3CCCC3)cc12	.	.	-	-	.	.	.	.
COc1cc(NS(=O)(=O)c2cc3[nH]c(=O)c(=O)[nH]c3cc2C)cc(OC)c1OC	-	-	-	-	-	-	.	.
COC(=O)[C@H]1[C@@H](O)[C@@]2(O)c3c(OC)cc(OC)cc3O[C@@]2(c2ccc(OC)cc2)[C@@H]1c1ccc(F)cc1	.	.	62	84	-	.	-	65
CCOC(=O)C1CCCN(S(=O)(=O)c2ccc(S(=O)(=O)N(CC)CC)cc2)C1 (stereo not drawn)	-	-	-	68	92	-	-	66
Cc1ccc(CSc2sc(C(=O)c3ccccc3)c(N)c2C#N)cc1	-	-	-	-	-	-	.	.
FC(F)(F)c1nc(N2CCCC2)ncc1-c1nnnn1-c1ccc(Cl)cc1	-	-	-	38	-	-	-	-
CC(=O)Nc1cccc(-c2ccnc3c2CC(C(=O)Nc2ccc(F)c(Cl)c2)O3)c1 (stereo not drawn)	-	-	-	-	-	-	.	.
CCN(CC)C(=O)CC[C@H]1CC[C@]2(CCCN(C(=O)c3ccccc3)C2)O1	.	.	-	-	.	.	.	.
COc1ccc(S[C@]2(C(=O)N3CCCC3)CC(=O)N(C(=O)/C=C/c3ccccc3)[C@@H]2c2ccc(OC)cc2)cc1	.	.	-	-	.	.	.	.
CCOC(=O)CSc1nc(N)c(C#N)c(-c2cccs2)c1C#N	-	-	-	-	-	-	.	.
C/C=C/C(=O)N1CCC(C(=O)NCC2COc3ccccc3O2)CC1 (stereo not drawn)	.	.	-	-	.	.	.	.
COCCNc1nc2c(c(=O)n(C)c(=O)n2C)n1Cc1cccc(C)c1	-	-	-	-	-	-	.	.
Cc1cc(C)nc(NC(N)=NCCc2c[nH]c3ccccc23)n1	-	-	-	39.6	-	-	-	-
CCCCCCn1cc(CN2CC=CS2(=O)=O)nn1	.	.	-	-	.	.	.	.
CCN(C(=O)CSc1nnc(-c2cccnc2)n1Cc1ccco1)c1ccccc1C	.	.	-	-	.	.	.	.
COc1ccc(-n2c(C)c(C(C)=O)c3cc(O)ccc32)cc1	-	67.9	-	43.9	-	-	-	-
Cc1nc(SCC(=O)Nc2nc3ccccc3s2)c(C#N)c(C)c1C	91	90	85	99	-	88	91	109
CCCc1c(-c2ccc(OC)cc2)ncn1CCc1ccccc1OC	.	.	-	47	-	.	-	-
O=C1NCCN1CCN1CCC(c2cn(-c3ccc(F)cc3)c3ccc(Cl)cc23)CC1	.	.	-	43	.	.	-	-
CCc1cc(C(=O)NC2CCCc3c2cnn3-c2ccc(F)cc2F)no1 (stereo not drawn)	-	-	-	53	-	-	-	-
SMILES	SRC3 inh	SRC1 inh	NCOA2 inhibitor	COUP-TFII inh	GalR3 antag	NR5A2 inv ag	VP16 Luc counter	COUP-TFII conf
COc1ccc(-n2c(SCC(=O)Nc3ccccc3-c3ccccc3)nnc2-c2ccccn2)cc1	.	.	-	-	.	.	.	.
CC1CCC2(CCC(=O)N2CCCOC(=O)NC(C)(C)C)CC1 (stereo not drawn)	.	.	-	-	.	.	.	.
Cc1c(NC(=O)C2CCCN(S(=O)(=O)c3cccc4ccccc34)C2)c(=O)n(-c2ccccc2)n1C (stereo not drawn)	.	.	-	-	.	.	.	.
CCOC(=O)c1cnc2c(OC)cccc2c1N1CC(C)CC(C)C1 (stereo not drawn)	-	-	-	40	-	-	-	-
O=C(NCc1cccnc1)C1CCC(c2ccc(Cl)cc2)CC1 (stereo not drawn)	-	-	-	41	-	-	-	55
O=C(Nc1ccc(NC(=O)c2ccco2)nc1)c1ccco1	-	-	-	-	-	-	.	.
Cc1cccc(NC(=O)c2ccc(C3SCC(=O)N3CCc3ccccc3)cc2)c1 (stereo not drawn)	-	-	-	45	-	-	-	-
Cc1nc2ccccc2n1Cc1ccccc1Br	-	-	-	41	-	-	-	-
CCOc1ccccc1-n1c(SCC(=O)Nc2ccccc2C(=O)O)nc2ccccc2c1=O	-	-	-	56	-	-	23	-
O=S(=O)(c1ccc(CN2CCOCCOCCN(Cc3ccc(S(=O)(=O)C(F)(F)F)cc3)CCOCC2)cc1)C(F)(F)F	.	.	.	62	.	.	-	-
COc1ccc(CC(=O)Nc2cccc(SC)c2)cc1OC	-	-	-	41	-	-	17	38
COc1ccc(NC(=O)N2CCN(c3nc(-c4cccc(OC)c4)cs3)CC2)cc1	-	-	-	40	-	-	-	-
COc1cc(NS(=O)(=O)c2ccc(C)cc2C)cc(OC)c1OC	-	-	-	45.0	-	-	-	40.4
Cc1ccc(Cn2cc(CN(C(C)(C)C)S(=O)(=O)c3ccc(F)cc3Br)nn2)cc1	.	.	-	-	.	.	.	.
COc1cccc(Oc2ccc(S(=O)(=O)N3CCOCC3)cc2[N+](=O)[O-])c1	-	-	-	44	-	-	-	-
O=C(c1ccc(Cl)c(Cl)c1)N1CCN(c2ccnc3cc(Cl)ccc23)CC1	.	.	.	54	.	.	-	-
COc1ccc(Nc2ccnc3ccccc23)cc1	-	-	-	40	-	-	-	-
CC[n+]1c(/C=C2\Sc3ccccc3N2C)ccc2cccc(C)c21	-	-	-	80	-	84	14	78
O=C(Nc1ccccc1C(F)(F)F)OCCN1C(=O)CCC12CCC(c1ccccc1)CC2 (stereo not drawn)	.	.	-	-	.	.	.	.
COc1cc(-n2c(C)nc3cc(C(=O)N4CCCN(C(C)=O)CC4)ccc32)cc(OC)c1OC	.	.	-	-	.	.	.	.

High-throughput results deposited in PubChem by The Scripps Research Institute Molecular Screening Center.
